Read-out in experiment [1]: E-selectin (Homo sapiens) (UniProt P16581)
Kind of experiment: BSK_3C_Eselectin: BioMAP Diversity Plus: 3C Assay for Eselectin Biomarker Activity (AID 2283015).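 On outcome: cell surface E-selectin protein quantified by ELISA 24 h after dosing.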 The conditions noted are these: primary human endothelial cells (HUVEC); actives raise or lower the signal. A digest of the protocol:
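E-selectin ELISA readout, fitted bidirectionally relative to DMSO, taken 24 h post-dosing in HUVEC cultures of the 3C system. Overt cytotoxicity tracked with sulforhodamine B staining of parallel wells.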

Read-out in experiment [2]: Interleukin-1 alpha (IL1a), IL1A (gene 3552)
The experiment in a line: BSK_BE3C_IL1a: BioMAP Diversity Plus: BE3C Assay for Interleukin-1 alpha (IL1a) Biomarker Activity (AID 2283016). The conditions noted are these: primary human bronchial epithelial cells; actives raise or lower the signal. An outline of the steps: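 BE3C primary human bronchial epithelium; cpd 24 h; IL-1a by ELISA; bidirectional fit vs DMSO; parallel SRB (0.1% SRB, 10% TCA fix, 560 nm) for cytotoxicity.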

Read-out in experiment [3]: Monocyte Chemoattractant Protein-1 (MCP1), CCL2 (gene 6347)
The experiment in a line: BSK_3C_MCP1: BioMAP Diversity Plus: 3C Assay for Monocyte Chemoattractant Protein-1 (MCP1) Biomarker Activity (AID 2283017). Particulars: primary human endothelial cells (HUVEC); actives raise or lower the signal. An outline of the steps: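 MCP-1 was measured by ELISA 24 h after dosing in primary HUVEC 3C cultures and fitted in both directions relative to DMSO; cytotoxicity was checked by SRB total-protein staining in parallel wells.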

Read-out in experiment [4]: Monocyte Chemoattractant Protein-1 (MCP1), CCL2 (gene 6347)
Kind of experiment: BSK_4H_MCP1: BioMAP Diversity Plus: 4H Assay for Monocyte Chemoattractant Protein-1 (MCP1) Biomarker Activity (AID 2283018). Particulars: primary human endothelial cells (HUVEC); actives raise or lower the signal. An outline of the steps:
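ELISA read-out of MCP-1 from human vascular endothelial primary cells taken at 24 hours after compound exposure. Activity was fitted in both directions relative to DMSO, which served as negative control.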

Read-out in experiment [5]: Human Leukocyte Antigen - DR isotype (HLADR), HLA-DRA (gene 3122)
The experiment in a line: BSK_3C_HLADR: BioMAP Diversity Plus: 3C Assay for Human Leukocyte Antigen - DR isotype (HLADR) Biomarker Activity (AID 2283019).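 On outcome: ELISA of cell-surface HLA-DR on HUVEC 24 h after dosing.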 The conditions noted are these: primary human endothelial cells (HUVEC); actives raise or lower the signal. An outline of the steps: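 Bidirectional fitting against DMSO was applied to the HLA-DR ELISA signal from human umbilical vein endothelial cells, 24 h post-dose. Cytotoxicity came from parallel SRB total-protein staining; 3C proliferation was counted by SRB at 48 h.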

Read-out in experiment [6]: Interleukin-8 (IL8), CXCL8 (gene 3576)
The experiment in a line: BSK_3C_IL8: BioMAP Diversity Plus: 3C Assay for Interleukin-8 (IL8) Biomarker Activity (AID 2283020). Particulars: primary human endothelial cells (HUVEC); actives raise or lower the signal. A digest of the protocol:
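ELISA read-out of IL-8 from human umbilical vein endothelium, measured 24 h after chemical dosing. Activity is expressed relative to DMSO negative control, with both increases and decreases fitted.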

Read-out in experiment [7]: Monokine induced gamma interferon (MIG), CXCL9 (gene 4283)
The experiment in a line: BSK_3C_MIG: BioMAP Diversity Plus: 3C Assay for Monokine induced gamma interferon (MIG) Biomarker Activity (AID 2283021).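 On AC50: MIG protein level measured by immunoassay in the treated endothelial cultures.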 Particulars: primary human endothelial cells (HUVEC); actives raise or lower the signal. An outline of the steps: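 Read-out is ELISA detection of MIG on human umbilical vein endothelial cells, taken 24 h after dosing. Gain or loss of signal was scored relative to DMSO controls using bidirectional curve fitting.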

Experiment [8] concerns the target human Vitamin D Receptor (VDR), VDR (gene 7421) (UniProt P11473). Kind of experiment: ATG_VDR_TRANS: Attagene TRANS-FACTORIAL HepG2 Assay for human Vitamin D Receptor (VDR) (AID 2283022; active means hit-call score of the fitted dose curve at least 0.9, where 1 is the maximum). A digest of the protocol: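 Transactivation by an exogenous VDR-Gal4 chimera in transiently transfected HepG2 cells was measured as reporter transcript level 24 hours after chemical treatment. RT-PCR products were analysed by capillary electrophoresis and fitted in the positive direction relative to DMSO.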

Read-out in experiment [9]: Matrix Metallopeptidase 1 (MMP1), MMP1 (gene 4312)
The experiment in a line: BSK_BE3C_MMP1: BioMAP Diversity Plus: BE3C Assay for Matrix Metallopeptidase 1 (MMP1) Biomarker Activity (AID 2283024). The conditions noted are these: primary human bronchial epithelial cells; actives raise or lower the signal. A digest of the protocol:
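Human bronchial epithelial cells (BE3C system) exposed to compound for 24 h; MMP1 then quantified by ELISA. Activity was fitted in both directions relative to DMSO.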

The nature of experiment [10]: BSK_3C_SRB: Viability Assessment in the BioMAP Diversity Plus: 3C Assay (AID 2283023).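 Further: fitted both ways against DMSO so a hit may be signal rise or drop.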 The conditions noted are these: primary human endothelial cells (HUVEC). A digest of the protocol:
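Cytotoxicity readout in parallel HUVEC 3C cultures: after 24 h compound exposure, cells fixed with 10% TCA, stained with 0.1% SRB and read at 560 nm. Gain or loss relative to DMSO fitted.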

Each structure is given as a SMILES string. Inconclusive results are not listed. More than one record can exist for a structure, and the calls need not agree. Activity calls are given as the source filed them. How the source made its calls, unless noted: active means hit-call score of the fitted dose curve at least 0.9, where 1 is the maximum; inactive means score below 0.9.

The values that follow come from PubChem BioAssay (EPA / NIEHS).

Chain of human Vitamin D Receptor (VDR), VDR (gene 7421) (P11473 whole entry, looked up, the tested form may be a part): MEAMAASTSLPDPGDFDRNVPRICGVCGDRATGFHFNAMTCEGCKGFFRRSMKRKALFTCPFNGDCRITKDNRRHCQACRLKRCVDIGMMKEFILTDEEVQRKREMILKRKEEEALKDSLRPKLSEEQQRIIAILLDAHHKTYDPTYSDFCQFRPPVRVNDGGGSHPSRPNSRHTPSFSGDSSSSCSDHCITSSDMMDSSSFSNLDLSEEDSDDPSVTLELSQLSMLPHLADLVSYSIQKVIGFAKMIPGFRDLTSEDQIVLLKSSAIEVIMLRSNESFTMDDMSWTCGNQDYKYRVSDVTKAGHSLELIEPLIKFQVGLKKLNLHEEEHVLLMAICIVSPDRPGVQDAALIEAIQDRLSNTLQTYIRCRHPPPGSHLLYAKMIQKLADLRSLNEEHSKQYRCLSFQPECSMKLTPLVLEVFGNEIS
Chain of E-selectin (Homo sapiens) (P16581 whole entry, looked up): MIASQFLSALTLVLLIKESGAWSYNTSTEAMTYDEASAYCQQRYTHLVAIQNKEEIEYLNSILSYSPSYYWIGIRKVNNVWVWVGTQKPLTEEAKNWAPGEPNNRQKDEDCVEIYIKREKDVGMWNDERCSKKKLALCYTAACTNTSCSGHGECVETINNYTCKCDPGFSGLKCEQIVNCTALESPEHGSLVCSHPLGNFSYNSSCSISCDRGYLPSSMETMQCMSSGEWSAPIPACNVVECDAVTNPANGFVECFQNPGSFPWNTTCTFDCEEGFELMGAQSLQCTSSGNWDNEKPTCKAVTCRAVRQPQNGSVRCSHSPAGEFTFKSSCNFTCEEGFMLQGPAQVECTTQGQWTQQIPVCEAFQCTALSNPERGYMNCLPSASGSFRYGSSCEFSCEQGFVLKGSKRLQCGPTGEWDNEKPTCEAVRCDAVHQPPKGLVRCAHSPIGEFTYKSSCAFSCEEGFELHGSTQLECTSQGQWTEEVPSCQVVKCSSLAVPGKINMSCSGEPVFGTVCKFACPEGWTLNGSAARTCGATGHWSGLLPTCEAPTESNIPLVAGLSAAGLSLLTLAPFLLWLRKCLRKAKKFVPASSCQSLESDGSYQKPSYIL

Regarding `CS(=O)(=O)c1ccc([C@@H](C[C@H]2CCC(=O)C2)C(=O)Nc2cnccn2)cc1Cl`, the outcome in experiment [1], in experiment [2], in experiment [3], in experiment [4], in [5] and in experiment [6] was inactive. Besides, the outcome in experiment [7], in [8] and in experiment [9] was inactive.

In the case of `CC(C)c1cccc(C(C)C)c1`, the result in [1], in [2], in experiment [3], in experiment [4], in experiment [5] and in experiment [6] was inactive.

Turning to `Oc1ccc(O)cc1`, the half-maximal activity concentration (AC50) in [1] is 13.8 µM (active); in [5] it was 23.5 µM (active); in [9] it was 2.96 µM (active). Moreover, the result in experiment [2], in experiment [3], in [4], in [6], in experiment [7] and in experiment [8] was inactive. In addition, in experiment [10], the outcome was inactive.

`CCCCCCCCCC[N+](C)(C)[O-]`: the result in [1], in experiment [2], in experiment [3], in experiment [4], in [5] and in experiment [6] was inactive. In addition, the outcome in experiment [7] and in experiment [8] was inactive.

Take `CCc1nc(N)nc(N)c1-c1ccc(Cl)cc1`: the outcome in experiment [1], in [2], in experiment [3], in experiment [4], in experiment [5] and in [6] was inactive. The outcome in [7], in [8] and in experiment [10] was inactive.

`NC=O`: the outcome in experiment [1], in [2], in [3], in [4], in experiment [5] and in experiment [6] was inactive. The outcome in experiment [7], in [8] and in experiment [9] was inactive.

As for `C=CCc1ccc(OC)c(OC)c1`, the outcome in experiment [1], in [2], in experiment [3], in [4], in experiment [5] and in experiment [6] was inactive. Further, the outcome in experiment [7], in [8] and in experiment [9] was inactive.

Turning to `CC(=O)OCC(COC(C)=O)OC(C)=O`, the result in experiment [1], in [2], in [3], in experiment [4], in [5] and in experiment [6] was inactive. In addition, the molecule was called inactive in experiment [8] and in experiment [10].

For the molecule `CC1(C)C(=O)NC(=O)N1CO`, the outcome in [1], in [2], in [3], in experiment [4], in experiment [5] and in [6] was inactive. The molecule was called inactive in experiment [8] and in experiment [10].

For `O=C(Oc1ccccc1)c1cccc(C(=O)Oc2ccccc2)c1`, the result in experiment [1], in experiment [2], in experiment [3], in [4], in [5] and in experiment [6] was inactive. Further, the result in experiment [7], in experiment [10] and in [9] was inactive.

As to `O=C(O)CC(O)(CC(=O)O)C(=O)O`, the result in experiment [1], in [2], in [3], in [4], in experiment [5] and in experiment [6] was inactive. The result in [7] and in [9] was inactive.

As to `O=C1CCCCC1`, the result in experiment [1], in experiment [2], in experiment [3], in [4], in experiment [5] and in experiment [6] was inactive. Further, the outcome in experiment [7], in experiment [8] and in experiment [9] was inactive.

As to `OCC(O)CO`, the result in [1], in experiment [2], in [3], in [4], in [5] and in experiment [6] was inactive. In addition, the result in experiment [7] and in experiment [10] was inactive.

Take `CCCCCCC(C=O)=Cc1ccccc1`: the concentration at half-maximal activity (AC50) was 37.7 µM (active) in experiment [1], 35 µM (active) in experiment [3], 36.7 µM (active) in experiment [5] and 30.1 µM (active) in experiment [6]. Moreover, the result in experiment [2], in [4] and in experiment [8] was inactive.

Regarding `O=C(NS(=O)(=O)/C=C/c1cccs1)c1ccc(F)cc1Br`, the result in experiment [1], in experiment [2], in experiment [3], in experiment [4], in [5] and in experiment [6] was inactive. Besides, the molecule was classed as inactive in experiment [8] and in [10].

Take `CC(=O)O[C@]1(C(C)=O)CC[C@H]2[C@@H]3C=C(Cl)C4=CC(=O)[C@@H]5C[C@@H]5[C@]4(C)[C@H]3CC[C@@]21C`: the result in experiment [1], in experiment [3], in experiment [4], in experiment [6] and in [8] was inactive. The AC50 in experiment [2] was 32.8 µM (active); in [5] it was 33.4 µM (active); in experiment [8], 148 µM (active); in experiment [10], 29.8 µM (active); in experiment [9] it was 4.91 µM (active).

`O=C(O)c1cccnc1`: the result in experiment [1], in experiment [2], in experiment [3], in [4], in experiment [5] and in experiment [6] was inactive. Moreover, the outcome in experiment [7] and in experiment [9] was inactive.

Turning to `NC1CCCCC1`, the result in experiment [1], in experiment [2], in experiment [3], in experiment [4], in experiment [5] and in [6] was inactive. Further, the outcome in experiment [7], in experiment [8] and in experiment [9] was inactive.

On to `CCN(CC)CCOc1ccc(C(=C(Cl)c2ccccc2)c2ccccc2)cc1`, for which the AC50 is 14.3 µM (active) in experiment [1]; 18.9 µM (active) in experiment [2]; 11.6 µM (active) in experiment [3]; 9.04 µM (active) in experiment [4]; 7.41 µM (active) in [5]; 10.9 µM (active) in experiment [6]. In addition, the figures for the AC50 in [7] and in experiment [9] were 15.1 µM (active) and 28 µM (active), respectively. Also, the molecule was called inactive in [8].

As for `COC(=O)CCC(=O)OC`, the outcome in [1], in [2], in [3], in experiment [4], in experiment [5] and in experiment [6] was inactive. The outcome in experiment [7] and in [10] was inactive.

For `COc1ccc(C(=O)Nc2nc3ccccc3c(NCc3ccccc3)c2C#N)cc1`, the outcome in experiment [1], in experiment [2], in experiment [3], in experiment [4], in [5] and in experiment [6] was inactive. Besides, the outcome in [7] was inactive. Also, the AC50 was 8.6 µM (active) in [10] and 7.48 µM (active) in experiment [9].
